Bioassay records as filed in PubChem.
This is a sample that favours compounds with a hit; in the whole collection about 1.1% have one here.
MOR-DOR ag-1: OPRM1-OPRD1 heterodimerization agonism. P35372+P41143. cells, luminescence. activation, % at 9.3 µM. 0.3% of 340,000 active. AID 504326;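 further: 0% = vehicle-treated cells and 100% = reference agonist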
HTR5A inv ag: HTR5A inverse agonism, opioid heterodimer counter-screen; HTR5A cell line, luminescence; inhibition, % at 9.3 µM; 0.083% of 340,000 active; P47898; in the data active means inhibition mostly above about 23%, no sharp cut-off; inactive means mostly below about 18%;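 further: 0% = cells with DMSO and 100% = no-cell wells with DMSO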
HTR5A ag ctr: counter-screen for OPRM1-OPRD1 agonists: human HTR5A agonism | HTR5A agonist assay, luminescence, cell-based | activation, % at 9.3 µM | P47898 | 0.61% of 340,000 active; in the data active means activation mostly above about 9.5%, no sharp cut-off; inactive means mostly below about 7.6%;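 further: 0% = cells with vehicle only and 100% = reference agonist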
OPRM1-OPRD1 inv: mu-delta opioid heterodimer inverse agonism; cell-based MOR-DOR heterodimer luminescence; P35372+P41143; inhibition, % at 9.3 µM; 0.21% of 340,000 active; in the data active means inhibition above about 22%, passing the limit was not always enough;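 further: 0% = cells with DMSO and 100% = wells without cells with DMSO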
A1 inh: inhibitors of the anti-apoptotic protein A1, read as caspase activation. MEF A1-2A-BIM cells, Caspase-Glo 3/7 luminescence, 3 h; percent of clofoctol response, vehicle zero. caspase activation, % (no concentration beside the values). 0.066% of 330,000 active;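 active means over half of replicate activation scores above 10%, or exactly half above 10 with the replicate mean above 10; inconclusive means replicate mean below 10 yet half the replicates above 10; inactive means over half of replicates below 10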
MOR-DOR ag-2: counter-screen for HTR5A agonists: OPRM1-OPRD1 heterodimerization agonism | activation, % at 9.3 µM | shares compounds with HTR5A ag ctr | AID 504913 | U2OS counter-screen cells, complementation luminescence, 3 h | 13% of 800 active
HTR5A ag confirm: confirmation of human HTR5A agonists | shares compounds with HTR5A ag ctr | HTR5A agonist cell assay, luminescence | activation, % at 9.3 µM | 17% of 800 active | AID 504915; in the data active means activation above about 17%;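 further: 0% = cells with vehicle only and 100% = full reference agonist response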
Active calls of the source: *. Unless noted, no stated cut-off is given here; in the data, active means activation above about 18%; inactive means the rest.

How did CCn1cc([N+](=O)[O-])c(=O)c2cc(F)c(N3CCOCC3)cc21 do in these assays?
MOR-DOR ag-1: -3; HTR5A inv ag: 7; HTR5A ag ctr: -2; OPRM1-OPRD1 inv: 14; A1 inh: 1

Results for O=C(CCCCCn1c(SCC(=O)c2ccccc2)nc2ccccc2c1=O)NCc1ccco1 ?
MOR-DOR ag-1: 2; HTR5A inv ag: -50; HTR5A ag ctr: 21*; OPRM1-OPRD1 inv: -8; A1 inh: 0; MOR-DOR ag-2: 59*; HTR5A ag confirm: 29*

What do the screens show for `FC(F)(F)c1cnc(N2CCCN(C(=S)Nc3ccccc3)CC2)c(Cl)c1`?
MOR-DOR ag-1: 7; HTR5A inv ag: -44; HTR5A ag ctr: 17*; OPRM1-OPRD1 inv: -34; A1 inh: 0; MOR-DOR ag-2: -2; HTR5A ag confirm: 0

Results for CCc1ccc(C(=O)NNc2cc(Cl)cc(Cl)c2)cc1 ?
MOR-DOR ag-1: 3; HTR5A inv ag: -8; HTR5A ag ctr: -1; OPRM1-OPRD1 inv: -16; A1 inh: 0

Results for O=[N+]([O-])c1c(Nc2ccccc2O)ccc2nonc12 ?
MOR-DOR ag-1: 1; HTR5A inv ag: -10; HTR5A ag ctr: 4; OPRM1-OPRD1 inv: -4; A1 inh: -1

Results for CCCCCCCCOC(=O)CCc1c(C)[nH]c(=S)[nH]c1=O ?
MOR-DOR ag-1: 5; HTR5A inv ag: -62; HTR5A ag ctr: 15*; OPRM1-OPRD1 inv: -31; A1 inh: 0; MOR-DOR ag-2: 4; HTR5A ag confirm: 7

Results for C=CCn1c(CCn2c3ccccc3c3ccccc32)n[nH]c1=S ?
MOR-DOR ag-1: -2; HTR5A inv ag: 24; HTR5A ag ctr: 2; OPRM1-OPRD1 inv: 9; A1 inh: 1

Results for Cc1onc(-c2ccccc2)c1C(=O)N/N=C/c1ccc([N+](=O)[O-])c(O)c1 ?
MOR-DOR ag-1: -1; HTR5A inv ag: -52; HTR5A ag ctr: 20*; OPRM1-OPRD1 inv: 5; A1 inh: 3; MOR-DOR ag-2: -1; HTR5A ag confirm: 0

What do the screens show for `O=C(CS(=O)(=O)c1ccccc1)NCc1ccc(Cl)cc1`?
MOR-DOR ag-1: 0; HTR5A inv ag: -5; HTR5A ag ctr: -1; OPRM1-OPRD1 inv: -3; A1 inh: 0

How did CC(C)(C)NC(=O)NC(=O)COC(=O)CNC(=O)c1cccc(F)c1 do in these assays?
MOR-DOR ag-1: 0; HTR5A inv ag: -1; HTR5A ag ctr: 15*; OPRM1-OPRD1 inv: 1; A1 inh: 2; MOR-DOR ag-2: 56*; HTR5A ag confirm: 26*

Results for COc1ccc(CNC(=O)CN(CC2CCCO2)C(=O)CNS(=O)(=O)c2ccccc2)cc1 (centres undefined) ?
MOR-DOR ag-1: -2; HTR5A inv ag: -51; HTR5A ag ctr: 17*; OPRM1-OPRD1 inv: 12; A1 inh: 1; MOR-DOR ag-2: 4; HTR5A ag confirm: 3

What do the screens show for `O=C(O)c1ccc(NS(=O)(=O)c2cc(Cl)ccc2Cl)cc1`?
MOR-DOR ag-1: -1; HTR5A inv ag: -9; HTR5A ag ctr: 16*; OPRM1-OPRD1 inv: 5; A1 inh: 1; MOR-DOR ag-2: 3; HTR5A ag confirm: 1

Results for O=C1C(C=NCCCN2CCCC2=O)=C(O)c2ccccc21 ?
MOR-DOR ag-1: -1; HTR5A inv ag: -7; HTR5A ag ctr: 18*; OPRM1-OPRD1 inv: 4; A1 inh: -1; MOR-DOR ag-2: 28*; HTR5A ag confirm: 13

How did Cc1ccccc1Nc1nc(N)nc(C)c1Br do in these assays?
MOR-DOR ag-1: -1; HTR5A inv ag: -7; HTR5A ag ctr: 2; OPRM1-OPRD1 inv: 7

What do the screens show for `COc1ccc(OC)c(-c2csc(NC(=O)Cn3[nH]c(=O)c4ccccc4c3=O)n2)c1`?
MOR-DOR ag-1: 2; HTR5A inv ag: -80; HTR5A ag ctr: 31*; OPRM1-OPRD1 inv: -11; A1 inh: 0; MOR-DOR ag-2: 3; HTR5A ag confirm: 6

Results for COc1ccc(NC(=O)CC2CC3CCC2C3)cc1S(=O)(=O)N1CCOCC1 (centres undefined) ?
MOR-DOR ag-1: -3; HTR5A inv ag: 6; HTR5A ag ctr: -2; OPRM1-OPRD1 inv: 15; A1 inh: 3
